VDR inhibitor = inhibitors of human vitamin D receptor | P11473 | actives 0.93% (n = 400,000) | VDR-SRC2-3 peptide fluorescence polarization, 2 h | Potency, µM, usual class: inhibitors | AID 504847
Target sequence (P11473 whole entry, looked up): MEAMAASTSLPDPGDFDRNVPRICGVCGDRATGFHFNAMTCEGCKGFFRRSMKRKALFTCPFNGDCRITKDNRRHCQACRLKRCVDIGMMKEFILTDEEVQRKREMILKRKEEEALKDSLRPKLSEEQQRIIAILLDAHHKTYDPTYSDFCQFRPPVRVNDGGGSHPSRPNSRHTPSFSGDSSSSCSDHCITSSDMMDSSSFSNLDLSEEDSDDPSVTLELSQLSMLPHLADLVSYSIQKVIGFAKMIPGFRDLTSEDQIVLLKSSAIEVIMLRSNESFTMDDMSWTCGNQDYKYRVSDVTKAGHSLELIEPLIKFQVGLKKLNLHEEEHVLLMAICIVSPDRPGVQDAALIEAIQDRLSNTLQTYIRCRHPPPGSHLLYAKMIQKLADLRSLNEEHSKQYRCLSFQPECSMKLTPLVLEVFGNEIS
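Inhibition of the VDR/SRC2-3 peptide interaction is quantified by fluorescence polarization. Compounds (23 nl, pintool) incubate with the reagents for 2 hours at ambient room temperature.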
PLK1 PBD block = blocks phosphopeptide binding to human PLK1 polo-box domain | Potency, µM, most hits filed as inhibitors | Plk1 PBD binding of FITC phosphopeptide, fluorescence polarization | actives 2.8% (n = 360,000); further: series mostly up to about 57 µM; nearly all actives have a fitted effect of over 65% in size
Vif-A3F inh = inhibitors of Vif-A3F interaction; HeLa A3F-eYFP + Vif (tagged APOBEC3F with the HIV-1 protein that degrades it), YFP fluorescence increase; actives 0.2% (n = 390,000); Potency, µM (top dose mostly 46.1 µM); further: nearly all actives have a fitted effect of over 65% in size
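HeLa cells stably expressing Vif plus C-terminally eYFP-tagged A3F were seeded, incubated overnight at 37 deg C, dosed with compound, incubated overnight again at 37 deg C. Yellow fluorescence (Ex 488/Em 500-530) reported blocked Vif-mediated A3F-eYFP degradation.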
Vif-APOBEC3G blk = Vif-A3G binding inhibition; Q9HC16; HeLa A3G-eYFP + Vif (tagged APOBEC3G with the HIV-1 protein that degrades it), YFP fluorescence, overnight; Potency, µM (doses to about 46.1 µM), most hits filed as inhibitors; actives 0.076% (n = 410,000); further: nearly all actives have a fitted effect of over 60% in size
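HeLa cells stably expressing Vif and C-terminally eYFP-tagged A3G, seeded overnight at 37 deg C, then exposed to compound by pintool overnight at 37 deg C. Rise in yellow fluorescence (Ex 488/Em 500-530, Acumen) marks blocked Vif-driven A3G degradation.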
TSHR antagonist = blocks TSH signaling through the human TSH receptor. P16473. TSHR-expressing cells, TSH-stimulated cAMP HTRF, 2 h; active compounds read low. activity change, negative = inhibition, % at 11.5 µM. actives 0.2% (n = 330,000). AID 504810;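 active means activity change below a set negative limit, meaning inhibition stronger than a set level, cut at about -70% in these data; inconclusive means activity change between two set negative limits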
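Inhibition of cAMP made by TSHR-expressing cells under TSH stimulation (4nM final, EC80; 2 h, 37 deg C) is quantified with a one-step lysis HTRF kit, anti-cAMP cryptate versus cAMP-d2.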
A number is an active result. Hits are enriched below; roughly 3.1% of the tested compounds scored in any of these assays. Unless noted, the call rests on the fitted dose curve; in most records, active means well fitted curve in the direction sought with a large enough effect; inconclusive means small, poorly fitted or top-dose-only effect, or another doubt; inactive means no such curve, though single readings can be large; an effect the other way counts as inactive or inconclusive.

Screening Cc1ccc(NC(=O)CN2C(=O)CSc3ccc(S(=O)(=O)N4CCCC4)cc32)c(C)c1 returned VDR inhibitor inactive, Vif-A3F inh inactive and Vif-APOBEC3G blk inactive.
`CC(CCC(C)[n+]1cccc(Br)c1)[n+]1cccc(Br)c1` (stereo not given) gave Vif-APOBEC3G blk inactive.
For O=C(N/N=C/c1ccc(-c2ccc([N+](=O)[O-])cc2)o1)[C@H]1C[C@@H]1c1ccccc1 the results were VDR inhibitor inactive, PLK1 PBD block inactive, Vif-A3F inh 7.1µM, Vif-APOBEC3G blk inactive and TSHR antagonist inactive.
Screening COc1ccc(/C=N/n2cncn2)cc1COc1ccc(NC(C)=O)cc1 returned VDR inhibitor inconclusive, PLK1 PBD block 26.7µM, Vif-A3F inh inactive, Vif-APOBEC3G blk inactive and TSHR antagonist inactive.
`CCNC(=O)c1c(NC(=O)c2cc(=O)c3ccc(C)c(C)c3o2)sc2c1CCCC2` gave VDR inhibitor inactive, Vif-A3F inh inactive and Vif-APOBEC3G blk inactive.
CC(=O)Oc1ccc2c3c(c(=O)oc2c1)CCCC3 was read as VDR inhibitor inactive, PLK1 PBD block inactive, Vif-A3F inh inactive, Vif-APOBEC3G blk inactive and TSHR antagonist inactive.
`CCN(CC)S(=O)(=O)c1cccc(C(=O)Nc2cc3oc4ccccc4c3cc2OC)c1` gave VDR inhibitor inactive, PLK1 PBD block inactive, Vif-A3F inh inactive, Vif-APOBEC3G blk inactive and TSHR antagonist inactive.
Cc1sc(NC(=O)c2cc(-c3ccc(Cl)cc3)nc3ccccc23)c(C(N)=O)c1C was read as VDR inhibitor inactive, PLK1 PBD block 13µM, Vif-A3F inh inconclusive, Vif-APOBEC3G blk inactive and TSHR antagonist inactive.
`COc1cc2c(cc1OC)[C@H](C)N(CC1C(=O)O[C@@H]3C[C@@]4(C)CCC[C@H](C)[C@@]45OC5[C@H]13)CC2` (stereo not given in full) gave VDR inhibitor inactive.
`CCn1c(C)nc2cc(C(=O)N/N=C/c3ccc(O)c(O)c3O)ccc21` gave VDR inhibitor inactive, PLK1 PBD block 8.44µM, Vif-A3F inh inactive, Vif-APOBEC3G blk inactive and TSHR antagonist inactive.
`COc1ccc(NC(=O)NCc2ccco2)c(OC)c1` gave VDR inhibitor inconclusive, PLK1 PBD block 11.9µM, Vif-A3F inh inactive, Vif-APOBEC3G blk inactive and TSHR antagonist inactive.
For CCn1nc(NC(=O)c2ccncc2)c2cc3cc(C)ccc3nc21 the results were VDR inhibitor inactive, PLK1 PBD block 3.8µM, Vif-A3F inh inactive, Vif-APOBEC3G blk inactive and TSHR antagonist inactive.
`CC(C)C[C@H](NC(=O)[C@H](CC(C)C)NC(=O)[C@H](CCC(N)=O)NC(=O)[C@H](CO)NC(=O)[C@@H]1CCCN1C(=O)[C@H](CO)NC(=O)[C@H](CO)NC(=O)[C@@H](NC(=O)[C@H](Cc1cnc[nH]1)NC(=O)[C@H](CCC(=O)O)NC(=O)[C@H](Cc1ccc(O)cc1)NC(=O)[C@H](CCCCN)NC(=O)[C@H](CCC(N)=O)NC(=O)[C@H](Cc1ccc(O)cc1)NC(=O)[C@H](CC(=O)O)NC(=O)[C@@H](NC(=O)[C@@H]1CCCN1C(=O)[C@H](CC(=O)O)NC(=O)[C@H](CC(N)=O)NC(=O)[C@H](CC(=O)O)NC(=O)CNC(=O)[C@H](CC(=O)O)NC(=O)[C@@H]1CCCN1C(=O)[C@H](CCC(N)=O)NC(=O)[C@H](Cc1ccc(O)cc1)NC(=O)[C@H](C)NC(=O)[C@H](Cc1c[nH]c2ccccc12)NC(=O)[C@H](Cc1ccccc1)NC(=O)[C@@H](NC(=O)[C@@H](N)CO)[C@@H](C)O)[C@@H](C)O)[C@@H](C)O)C(=O)N[C@@H](C)C(=O)N1CCC[C@H]1C(=O)NCC(=O)N[C@@H](CC(=O)O)C(=O)N[C@@H](Cc1ccc(O)cc1)C(=O)O` gave VDR inhibitor inactive.
For CC(=O)c1cccc(NC(=O)c2sc3nc4n(c(=O)c3c2C)CCCC4)c1 the results were VDR inhibitor inactive, PLK1 PBD block 24µM, Vif-A3F inh inactive, Vif-APOBEC3G blk inactive and TSHR antagonist -132.
CCOC(=O)CSc1nc2cc(OC)c(OC)cc2cc1C#N was read as VDR inhibitor inactive and Vif-APOBEC3G blk inactive.
`COCCNC(=O)COC(=O)c1nsc(Cl)c1Cl` gave VDR inhibitor inactive, PLK1 PBD block 27µM, Vif-A3F inh inactive, Vif-APOBEC3G blk inactive and TSHR antagonist inactive.
Screening COc1cccc(/C=N/NC(=S)Nc2cccc(S(=O)(=O)N(C)C)c2)c1 returned VDR inhibitor 79.4µM, PLK1 PBD block 8.44µM, Vif-A3F inh inconclusive, Vif-APOBEC3G blk inactive and TSHR antagonist inactive.
Screening C[C@H](NC(=O)[C@@H](N)Cc1ccc(O)cc1)C(=O)NCC(=O)N[C@H]1CSSC[C@@H](C(=O)O)NC(=O)[C@H](CO)NC(=O)[C@H]([C@@H](C)O)NC(=O)[C@H](Cc2ccccc2)NC(=O)[C@H]([C@@H](C)O)NC(=O)[C@H](CCCCN)NC(=O)[C@@H](Cc2c[nH]c3ccccc23)NC(=O)[C@H](Cc2ccccc2)NC(=O)[C@H](Cc2ccccc2)NC(=O)[C@H](CC(N)=O)NC(=O)[C@H](CCCCN)NC1=O returned VDR inhibitor inactive.
CN(C)c1ccc(/C=C2\CCc3ccccc32)cc1 was read as Vif-APOBEC3G blk inactive.
For O=C(O)CCCCCN1C(=O)/C(=C\c2cn(-c3ccccc3)nc2-c2cccs2)SC1=S the results were VDR inhibitor inactive, PLK1 PBD block inactive, Vif-A3F inh inconclusive, Vif-APOBEC3G blk inactive and TSHR antagonist inactive.
`COc1ccc2c(c1)OC/C(=C/c1ccc(OC)c(OC)c1)C2=O` gave VDR inhibitor 22µM.
NC(=S)N/N=C/c1ccccc1OC(=O)/C=C/c1ccccc1 was read as VDR inhibitor inconclusive, PLK1 PBD block inactive, Vif-A3F inh 11µM, Vif-APOBEC3G blk inactive and TSHR antagonist inactive.
Screening CCOC(=O)c1c(N2C(=O)Nc3cc(Cl)c(Cl)cc3N2O)sc2c1CCCCC2 returned VDR inhibitor inconclusive, PLK1 PBD block 13.4µM, Vif-A3F inh inactive, Vif-APOBEC3G blk inactive and TSHR antagonist inactive.
Screening COc1cc(/C=C2\N=C(c3ccccc3)OC2=O)ccc1OC(C)=O returned VDR inhibitor inactive, PLK1 PBD block inactive, Vif-A3F inh inactive, Vif-APOBEC3G blk inactive and TSHR antagonist inactive.
For O=c1c2ccccc2nc(N/N=C/c2c(O)ccc3ccccc23)n1O the results were VDR inhibitor inactive, PLK1 PBD block 29.9µM, Vif-A3F inh inactive, Vif-APOBEC3G blk inactive and TSHR antagonist inactive.
`Cc1cc(C)nc(-n2nc(C)c3c2N(Cc2ccccc2)C(=O)CC3c2ccc(Cl)cc2)n1` (stereo not given) gave VDR inhibitor inactive, Vif-A3F inh inactive and Vif-APOBEC3G blk inactive.
`COc1ccc(N=Cc2sc(O)c3ccccc23)cc1` gave VDR inhibitor inconclusive, PLK1 PBD block inactive, Vif-A3F inh inactive, Vif-APOBEC3G blk 13µM and TSHR antagonist inactive.
Screening CCN(CCO)c1ccc(NC(=S)Nc2cccc(S(=O)(=O)N(C)C)c2)cc1 returned VDR inhibitor inconclusive, PLK1 PBD block 26.7µM, Vif-A3F inh inactive, Vif-APOBEC3G blk inactive and TSHR antagonist inactive.
For O=C(O)C1Nc2c(C(=O)N3CCOCC3)cccc2C2C=CCC12 (stereo not given) the results were VDR inhibitor inconclusive, PLK1 PBD block 12µM, Vif-A3F inh inactive, Vif-APOBEC3G blk inactive and TSHR antagonist inactive.
`Cc1ccc(N=C2C(=O)Nc3ccccc32)cc1` gave VDR inhibitor inactive, PLK1 PBD block inactive, Vif-A3F inh inactive, Vif-APOBEC3G blk inactive and TSHR antagonist inactive.
For Cc1ccc(N=C2C(=O)Nc3ccccc32)cc1C the results were VDR inhibitor inactive, PLK1 PBD block inactive, Vif-A3F inh inactive, Vif-APOBEC3G blk inactive and TSHR antagonist inactive.
Screening CCCCCc1ccc(-c2cn(Cc3ccc4c(c3)C(=O)c3ccccc3C4=O)nn2)cc1 returned Vif-APOBEC3G blk inactive.
For Cc1ccc(Sc2c(C)nn(C(=O)COc3ccccc3)c2C)cc1 the results were VDR inhibitor inactive, Vif-A3F inh inactive and Vif-APOBEC3G blk inactive.
For CCOC(=O)c1sc(NC(=O)C2c3ccccc3Oc3ccccc32)c(C(=O)OCC)c1C the results were VDR inhibitor inactive, Vif-A3F inh inactive and Vif-APOBEC3G blk inactive.
For Cc1ccc(NC(=O)CCCn2c(=O)c3cccn3c3cccnc32)c(C)c1 the results were VDR inhibitor inactive, Vif-A3F inh inactive and Vif-APOBEC3G blk inactive.
Screening Cn1c(SCC(=O)NC2CC2)nnc1-c1ccccc1 returned VDR inhibitor inactive, PLK1 PBD block inactive, Vif-A3F inh inactive, Vif-APOBEC3G blk inactive and TSHR antagonist inactive.
`CC(=O)N1CCc2c(sc(NC(=O)Cc3ccc(C)cc3C)c2C#N)C1` gave VDR inhibitor inconclusive, PLK1 PBD block 27µM, Vif-A3F inh inactive, Vif-APOBEC3G blk inactive and TSHR antagonist inactive.
`COc1ccc(Nc2cc(C(=O)NCCCN(C)Cc3ccccc3)c3ccccc3n2)cc1OC` gave VDR inhibitor inactive, Vif-A3F inh inactive and Vif-APOBEC3G blk inactive.
